According to PubChem BioAssay (EPA / NIEHS):
Inconclusive results are not listed. Calls of active or inactive are those of the source. How the source made its calls: active means hit-call score of the fitted dose curve at least 0.9, where 1 is the maximum; inconclusive means response in the unintended direction; inactive means score below 0.9.

Each molecule was assayed against Estrogen receptor (Homo sapiens) (UniProt P03372) (assay: OT_ER_ERaERa_0480: Odyssey Thera (OT) 8-hour HEK293T Protein-Complementation Assay for Estrogen Receptor-alpha/-alpha Homodimer (AID 2283351);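 further: rise in fluorescence from reassembled reporter fragments on ERα LBD homodimer in nucleus or whole cell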).
Chain of Estrogen receptor (Homo sapiens) (P03372 whole entry, looked up, the tested form may be a part): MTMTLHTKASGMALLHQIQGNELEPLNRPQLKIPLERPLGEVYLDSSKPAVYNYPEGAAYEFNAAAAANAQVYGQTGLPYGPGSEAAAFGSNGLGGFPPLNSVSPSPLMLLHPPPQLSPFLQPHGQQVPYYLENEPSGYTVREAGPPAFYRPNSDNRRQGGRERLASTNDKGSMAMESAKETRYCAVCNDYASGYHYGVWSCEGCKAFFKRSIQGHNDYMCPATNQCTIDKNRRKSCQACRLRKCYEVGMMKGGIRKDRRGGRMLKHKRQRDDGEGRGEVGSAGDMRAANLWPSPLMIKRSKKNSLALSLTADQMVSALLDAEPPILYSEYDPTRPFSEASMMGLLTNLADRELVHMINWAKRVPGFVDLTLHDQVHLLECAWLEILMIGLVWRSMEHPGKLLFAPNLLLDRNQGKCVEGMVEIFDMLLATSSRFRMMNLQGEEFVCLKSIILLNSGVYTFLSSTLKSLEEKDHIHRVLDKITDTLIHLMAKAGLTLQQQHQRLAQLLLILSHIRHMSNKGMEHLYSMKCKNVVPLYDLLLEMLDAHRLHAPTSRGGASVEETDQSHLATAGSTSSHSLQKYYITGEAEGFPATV
Summary of the method: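 Read-out: fluorescence intensity rise relative to DMSO, nuclear for agonists, nuclear plus cytoplasmic for antagonists. Construct is the ERα LBD (aa 310-547) homodimer fragment-complementation pair, stably expressed in HEK293T; exposure 8 h.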

outcome, inactive:
O=c1n(CC2CO2)c(=O)n(CC2CO2)c(=O)n1CC1CO1 (stereo unspecified), COC(=O)c1c(Cl)c(Cl)c(C(=O)OC)c(Cl)c1Cl, O=P(OC(CCl)CCl)(OC(CCl)CCl)OC(CCl)CCl, O=C(O)c1cccc(Oc2ccccc2)c1, CCOC(=O)COc1ccc2c(c1)CC(NCC(O)c1cccc(Cl)c1)CC2 (stereo unspecified), Cn1cnc([N+](=O)[O-])c1Sc1ncnc2nc[nH]c12, Cc1ccc(N)cc1O, CC(C)=CCCC(C)=CC=O, CCn1nc(Cc2ccccc2)cc1C1CCN(C[C@H]2C[C@H](N(C)[C@@H](C(=O)O)C(C)C)C[C@@H]2c2cccc(F)c2)CC1, CCC(C)(C)C(=O)O[C@H]1C[C@@H](C)C=C2C=C[C@H](C)[C@H](CC[C@@H]3C[C@@H](O)CC(=O)O3)[C@H]21, C=CCCCCCCCCC(=O)O
